From the supplement of paper PMC4466140

B1: unnamed (peptide)
chain: VPPPMQPPPIESSNL

The binders below were run against ScBbc1 (assay: SPOT peptide array binding signal intensity (averaged, normalized) (arbitrary units (background-subtracted, floor 0; scale differs between SH3 domains)); higher = stronger binding of the SH3 domain to the peptide).
In short: (§1)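 The binding signal is the normalized, background-subtracted spot intensity averaged over replicates; its arbitrary units differ between domains. It was obtained by incubating 10 μg/ml GST-fused SH3 domains from four yeast species overnight at 4°C in TBS-based blocking buffer on cellulose membranes with synthetic 15-mer peptides, cysteines replaced by serines, then detecting with anti-GST antibody, HRP anti-mouse secondary and luminol.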

Row | Binder | SPOT peptide array binding signal intensity
1 | B1 | ≤ 0

What follows are binders tested against ScBem1-D1 in the same assay as above.
In short: as §1

Row | Binder | SPOT peptide array binding signal intensity
2 | B1 | ≤ 0

The binders below were run against ScBzz1-D1 in the same assay as above.
In short: as §1

Row | Binder | SPOT peptide array binding signal intensity
3 | B1 | ≤ 0

Each binder was assayed against ScBzz1-D2 in the same assay as above.
In short: as §1

Row | Binder | SPOT peptide array binding signal intensity
4 | B1 | 2

The binders below were run against ScCyk3 in the same assay as above.
In short: as §1

Row | Binder | SPOT peptide array binding signal intensity
5 | B1 | 5

The binders below were run against ScFus1 in the same assay as above.
In short: as §1

Row | Binder | SPOT peptide array binding signal intensity
6 | B1 | 328

The binders below were run against ScHof1 in the same assay as above.
In short: as §1

Row | Binder | SPOT peptide array binding signal intensity
7 | B1 | ≤ 0

These binders were tested against ScHse1 in the same assay as above.
In short: as §1

Row | Binder | SPOT peptide array binding signal intensity
8 | B1 | 65

The binders below were run against ScLsb1 in the same assay as above.
In short: as §1

Row | Binder | SPOT peptide array binding signal intensity
9 | B1 | 0.25

These binders were tested against ScLsb2 in the same assay as above.
In short: as §1

Row | Binder | SPOT peptide array binding signal intensity
10 | B1 | ≤ 0

These binders were tested against ScLsb3 in the same assay as above.
In short: as §1

Row | Binder | SPOT peptide array binding signal intensity
11 | B1 | ≤ 0

These binders were tested against ScLsb4 in the same assay as above.
In short: as §1

Row | Binder | SPOT peptide array binding signal intensity
12 | B1 | 9

The binders below were run against ScMyo3 in the same assay as above.
In short: as §1

Row | Binder | SPOT peptide array binding signal intensity
13 | B1 | 854

What follows are binders tested against ScMyo5 in the same assay as above.
In short: as §1

Row | Binder | SPOT peptide array binding signal intensity
14 | B1 | 502

What follows are binders tested against ScNbp2 in the same assay as above.
In short: as §1

Row | Binder | SPOT peptide array binding signal intensity
15 | B1 | 206

What follows are binders tested against ScPex13 in the same assay as above.
In short: as §1

Row | Binder | SPOT peptide array binding signal intensity
16 | B1 | 12.2

Each binder was assayed against ScRvs167 in the same assay as above.
In short: as §1

Row | Binder | SPOT peptide array binding signal intensity
17 | B1 | ≤ 0

What follows are binders tested against ScSho1 in the same assay as above.
In short: as §1

Row | Binder | SPOT peptide array binding signal intensity
18 | B1 | 324

The binders below were run against ScSla1-D1-D2 in the same assay as above.
In short: as §1

Row | Binder | SPOT peptide array binding signal intensity
19 | B1 | 75.5

These binders were tested against ScSla1-D3 in the same assay as above.
In short: as §1

Row | Binder | SPOT peptide array binding signal intensity
20 | B1 | 122

These binders were tested against SpAbp1-D1 in the same assay as above.
In short: as §1

Row | Binder | SPOT peptide array binding signal intensity
21 | B1 | ≤ 0

Each binder was assayed against SpBbc1 in the same assay as above.
In short: as §1

Row | Binder | SPOT peptide array binding signal intensity
22 | B1 | ≤ 0

What follows are binders tested against SpBzz1-D1 in the same assay as above.
In short: as §1

Row | Binder | SPOT peptide array binding signal intensity
23 | B1 | 28.5

These binders were tested against SpBzz1-D2 in the same assay as above.
In short: as §1

Row | Binder | SPOT peptide array binding signal intensity
24 | B1 | ≤ 0

The binders below were run against SpCyk3 in the same assay as above.
In short: as §1

Row | Binder | SPOT peptide array binding signal intensity
25 | B1 | 6

These binders were tested against SpHof1 in the same assay as above.
In short: as §1

Row | Binder | SPOT peptide array binding signal intensity
26 | B1 | 4.5

What follows are binders tested against SpHof1-2 in the same assay as above.
In short: as §1

Row | Binder | SPOT peptide array binding signal intensity
27 | B1 | 1.5

These binders were tested against SpHof1-3 in the same assay as above.
In short: as §1

Row | Binder | SPOT peptide array binding signal intensity
28 | B1 | ≤ 0

The binders below were run against SpHse1 in the same assay as above.
In short: as §1

Row | Binder | SPOT peptide array binding signal intensity
29 | B1 | 163

What follows are binders tested against SpLsb1 in the same assay as above.
In short: as §1

Row | Binder | SPOT peptide array binding signal intensity
30 | B1 | ≤ 0

What follows are binders tested against SpLsb4 in the same assay as above.
In short: as §1

Row | Binder | SPOT peptide array binding signal intensity
31 | B1 | 61.5

These binders were tested against SpMyo1 in the same assay as above.
In short: as §1

Row | Binder | SPOT peptide array binding signal intensity
32 | B1 | 957

These binders were tested against SpNbp2 in the same assay as above.
In short: as §1

Row | Binder | SPOT peptide array binding signal intensity
33 | B1 | 46

The binders below were run against SpPex13 in the same assay as above.
In short: as §1

Row | Binder | SPOT peptide array binding signal intensity
34 | B1 | 5

These binders were tested against SpRvs167 in the same assay as above.
In short: as §1

Row | Binder | SPOT peptide array binding signal intensity
35 | B1 | ≤ 0

Each binder was assayed against SpSla1-D1-D2 in the same assay as above.
In short: as §1

Row | Binder | SPOT peptide array binding signal intensity
36 | B1 | ≤ 0

These binders were tested against SpSla1-D3 in the same assay as above.
In short: as §1

Row | Binder | SPOT peptide array binding signal intensity
37 | B1 | 138
